Assay results taken from PubChem BioAssay (Tox21).
Where “and” joins values, the source holds several entries; their conditions need not be identical. Equal entries are not always repeated. Calls of active or inactive are those of the source. Entries that show only a call come without a potency. Calls come from the whole dose curve; as a rule, active = well fitted curve in the direction sought with a large enough effect in the repeat runs; inconclusive = weak or mixed curves; inactive = flat fitted curve, though single readings scatter.

Experiment: qHTS assay to test for compound auto fluorescence at 535 nm (green) in HepG2 cells (AID 720675); note: potency is the fitted concentration of half-maximal effect
Details: green autofluorescence 485/535 nm, 1 h; series mostly up to 91.3 µM
Tags give direction and shape of the fitted curve or compound fluorescence and quenching.

Compound | Potency
O=CC(=O)c1ccccc1 | inactive
CC(C)NCC(O)c1ccc(O)c(O)c1 (configuration not stated) | inactive
CN1[C@@H]2CC(OC(=O)[C@H](CO)c3ccccc3)C[C@H]1[C@@H]1O[C@@H]12 (some centres not stated) | inactive
O=C1NS(=O)(=O)c2ccccc21 | inactive
CN[C@H]1CC[C@@H](c2ccc(Cl)c(Cl)c2)c2ccccc21 | inactive
COc1ccc(CN(CCN(C)C)c2ccccn2)cc1 | inactive
O=c1[nH]cnc2c1ncn2[C@H]1CC[C@@H](CO)O1 | inactive
O=C(Nc1ncc([N+](=O)[O-])s1)c1cccs1 | inactive
CC(=O)CCC(=O)O | inactive
CC/C(=C(\c1ccccc1)c1ccc(OCCN(C)C)cc1)c1ccccc1 | inactive
O=S1(=O)OC(c2ccc(O)cc2)(c2ccc(O)cc2)c2ccccc21 | inactive
C=C(C)C(=O)OCC(C)O (configuration not stated) | inactive
CCCCCCCCCCCCCCCC[N+](C)(C)Cc1ccccc1 | inactive
CCCC[P+](CCCC)(CCCC)CCCC | inactive
CC(O)(P(=O)(O)O)P(=O)(O)O | inactive
CC(=O)CC(c1ccccc1)c1c(O)c2ccccc2oc1=O (configuration not stated) | inactive
Nc1c2c(nc3ccccc13)CCCC2 | inactive
COc1ccc2cc(S(=O)(=O)N[C@H](CC(=O)N[C@H](Cc3ccc(CN4[C@H](C)CCC[C@@H]4C)cc3)C(=O)N(C)C(C)C)c3ccc4c(c3)OCO4)ccc2c1 | inactive
CN1CCC[C@H]1c1cccnc1 | inactive
CCN(Cc1c(F)cccc1Cl)c1c([N+](=O)[O-])cc(C(F)(F)F)cc1[N+](=O)[O-] | inactive
CCCCC(CC)C(=O)O (configuration not stated) | inactive
C1=CC2C3C=CC(C3)C2C1 (configuration not stated) | inactive
C/C=C/C=C/C(=O)O | inactive
O=C1OC2(c3ccccc31)c1cc(Br)c(O)c(Br)c1Oc1c2cc(Br)c(O)c1Br | 12.6 µM (active) and 4.47 µM (active) and 17.8 µM (active)
CC(C)c1c(C(=O)Nc2ccccc2)c(-c2ccccc2)c(-c2ccc(F)cc2)n1CC[C@@H](O)C[C@@H](O)CC(=O)O | inactive
CCCCCCc1ccc(O)cc1O | inactive
Cc1ccc(S(=O)(=O)O)cc1 | inactive
Nc1ccc(O)c([N+](=O)[O-])c1 | inactive
CCN(CC)C(=O)c1cccc(C)c1 | inactive

Experiment: qHTS assay to test for compound auto fluorescence at 460 nm (blue) in HEK293 cells (AID 720678)
Details: blue autofluorescence 405/460 nm; series mostly up to 91.3 µM
Procedure, shortened: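 Cells were seeded and left to adhere for 4-5 hr at 37C. Compounds were then pin-transferred. After an overnight incubation at 37C under 5% CO2, intrinsic fluorescence at 405/460 nm was measured and referenced to triamterene.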

Compound | Potency
O=CC(=O)c1ccccc1 | inactive
CC(C)NCC(O)c1ccc(O)c(O)c1 (configuration not stated) | inactive
CN1[C@@H]2CC(OC(=O)[C@H](CO)c3ccccc3)C[C@H]1[C@@H]1O[C@@H]12 (some centres not stated) | inactive
O=C1NS(=O)(=O)c2ccccc21 | inactive
CN[C@H]1CC[C@@H](c2ccc(Cl)c(Cl)c2)c2ccccc21 | inactive
COc1ccc(CN(CCN(C)C)c2ccccn2)cc1 | inactive
O=c1[nH]cnc2c1ncn2[C@H]1CC[C@@H](CO)O1 | inactive
O=C(Nc1ncc([N+](=O)[O-])s1)c1cccs1 | inactive
CC(=O)CCC(=O)O | inactive
CC/C(=C(\c1ccccc1)c1ccc(OCCN(C)C)cc1)c1ccccc1 | inactive
O=S1(=O)OC(c2ccc(O)cc2)(c2ccc(O)cc2)c2ccccc21 | inactive
C=C(C)C(=O)OCC(C)O (configuration not stated) | inactive
CCCCCCCCCCCCCCCC[N+](C)(C)Cc1ccccc1 | inactive
CCCC[P+](CCCC)(CCCC)CCCC | inactive
CC(O)(P(=O)(O)O)P(=O)(O)O | inactive
CC(=O)CC(c1ccccc1)c1c(O)c2ccccc2oc1=O (configuration not stated) | inactive
Nc1c2c(nc3ccccc13)CCCC2 | inactive
COc1ccc2cc(S(=O)(=O)N[C@H](CC(=O)N[C@H](Cc3ccc(CN4[C@H](C)CCC[C@@H]4C)cc3)C(=O)N(C)C(C)C)c3ccc4c(c3)OCO4)ccc2c1 | inactive
CN1CCC[C@H]1c1cccnc1 | inactive
CCN(Cc1c(F)cccc1Cl)c1c([N+](=O)[O-])cc(C(F)(F)F)cc1[N+](=O)[O-] | inactive
CCCCC(CC)C(=O)O (configuration not stated) | inactive
C1=CC2C3C=CC(C3)C2C1 (configuration not stated) | inactive
C/C=C/C=C/C(=O)O | inactive
O=C1OC2(c3ccccc31)c1cc(Br)c(O)c(Br)c1Oc1c2cc(Br)c(O)c1Br | inactive
CC(C)c1c(C(=O)Nc2ccccc2)c(-c2ccccc2)c(-c2ccc(F)cc2)n1CC[C@@H](O)C[C@@H](O)CC(=O)O | inactive
CCCCCCc1ccc(O)cc1O | inactive
Cc1ccc(S(=O)(=O)O)cc1 | inactive
Nc1ccc(O)c([N+](=O)[O-])c1 | inactive
CCN(CC)C(=O)c1cccc(C)c1 | inactive

Experiment: qHTS assay to test for compound auto fluorescence at 590 nm (red) in HEK293 cells (AID 720679); note: potency is the fitted concentration of half-maximal effect
Details: red autofluorescence 540/590 nm; series mostly up to 91.3 µM
Procedure, shortened: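 Each well held 2,000 HEK293 cells in medium containing 10% dialyzed FBS. Following 4-5 hr attachment at 37C, 23 nL test compound or DMSO was added; plates sat overnight, and red fluorescence (540/590nm) was recorded.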

Compound | Potency
O=CC(=O)c1ccccc1 | inactive
CC(C)NCC(O)c1ccc(O)c(O)c1 (configuration not stated) | inactive
CN1[C@@H]2CC(OC(=O)[C@H](CO)c3ccccc3)C[C@H]1[C@@H]1O[C@@H]12 (some centres not stated) | inactive
O=C1NS(=O)(=O)c2ccccc21 | inactive
CN[C@H]1CC[C@@H](c2ccc(Cl)c(Cl)c2)c2ccccc21 | inactive
COc1ccc(CN(CCN(C)C)c2ccccn2)cc1 | inactive
O=c1[nH]cnc2c1ncn2[C@H]1CC[C@@H](CO)O1 | inactive
O=C(Nc1ncc([N+](=O)[O-])s1)c1cccs1 | inactive
CC(=O)CCC(=O)O | inactive
CC/C(=C(\c1ccccc1)c1ccc(OCCN(C)C)cc1)c1ccccc1 | inactive
O=S1(=O)OC(c2ccc(O)cc2)(c2ccc(O)cc2)c2ccccc21 | inactive
C=C(C)C(=O)OCC(C)O (configuration not stated) | inactive
CCCCCCCCCCCCCCCC[N+](C)(C)Cc1ccccc1 | inactive
CCCC[P+](CCCC)(CCCC)CCCC | inactive
CC(O)(P(=O)(O)O)P(=O)(O)O | inactive
CC(=O)CC(c1ccccc1)c1c(O)c2ccccc2oc1=O (configuration not stated) | inactive
Nc1c2c(nc3ccccc13)CCCC2 | inactive
COc1ccc2cc(S(=O)(=O)N[C@H](CC(=O)N[C@H](Cc3ccc(CN4[C@H](C)CCC[C@@H]4C)cc3)C(=O)N(C)C(C)C)c3ccc4c(c3)OCO4)ccc2c1 | inactive
CN1CCC[C@H]1c1cccnc1 | inactive
CCN(Cc1c(F)cccc1Cl)c1c([N+](=O)[O-])cc(C(F)(F)F)cc1[N+](=O)[O-] | inactive
CCCCC(CC)C(=O)O (configuration not stated) | inactive
C1=CC2C3C=CC(C3)C2C1 (configuration not stated) | inactive
C/C=C/C=C/C(=O)O | inactive
O=C1OC2(c3ccccc31)c1cc(Br)c(O)c(Br)c1Oc1c2cc(Br)c(O)c1Br | 5.01 µM [fluorescent] (active) and 4.47 µM [fluorescent] (active) and 3.55 µM [fluorescent] (active)
CC(C)c1c(C(=O)Nc2ccccc2)c(-c2ccccc2)c(-c2ccc(F)cc2)n1CC[C@@H](O)C[C@@H](O)CC(=O)O | inactive
CCCCCCc1ccc(O)cc1O | inactive
Cc1ccc(S(=O)(=O)O)cc1 | inactive
Nc1ccc(O)c([N+](=O)[O-])c1 | inactive
CCN(CC)C(=O)c1cccc(C)c1 | inactive
